HTT aggregate – reduces HttQ103-GFP aggregates in PC12 cells; AID 1688; PC12 HttQ103-GFP aggregates, Acumen cytometry, 40 h; Potency, µM (series often up to 46.1 µM), for the others: at the highest dose activity change, negative = inhibition, hits mostly inhibitors; hit rate 1.1% among 220,000; note: % is set by controls: 0 for no effect and ±100 for the full control effect; nearly all actives have a fitted effect of over 60% in size
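PC12 cells stably carrying ecdysone-inducible HTT exon 1 Q103–GFP were induced with tebufenozide (100 nM final) and treated with library compounds in titration. GFP aggregates in lysates were counted by laser scanning cytometry.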
ATXN2 expr inh – inhibitors of ATXN2 expression; AID 1745845; HEK-293 ATXN2-luciferase reporter, luminescence, 24 h; Potency, µM (titrated, usually from 57 µM), for the others: top-dose activity change, negative = inhibition, usual class: inhibitors; hit rate 0.72% among 360,000; note: % is set by controls: 0 for no effect and ±100 for the full control effect; nearly all actives have a fitted effect of over 55% in size
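ATXN2-luciferase reporter cells (luciferase flanked by upstream and downstream ATXN2 gene portions) were treated 24 h at 37 °C with compounds at up to 57 uM. SteadyGlo luminescence gave expression; GF-AFC fluorescence gave viability.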
HTT cytoprotect – Huntington cell model cytoprotection by ATP luminescence; Potency, µM (titrated, usually from 56.4 µM), for inactives: cytoprotection (ATP increase), hits mostly activators; PC12 HTT-Q103 induced, cytoprotection, ATP luminescence, 40 h; hit rate 0.14% among 230,000; note: % of control where 0% means no effect; nearly all actives have a fitted effect of over 45% in size
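Readout: ATPlite luminescence (ATP level). Model: stable PC12, inducible Htt exon1 Q103-GFP. Inducer: tebufenozide, 100 nM final. Compounds: dose series. No G418 in medium.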
TGFb inhibitor – blocks TGF-b signaling. HepG2 CAGA-GFP TGF-b/SMAD3 reporter, GFP fluorescence, 18 h; TGF-beta stimulated, 500 pg/mL final. Potency, µM (titrated, usually from 46.1 µM), without a hit: top-dose activity, negative = inhibition, most hits filed as inhibitors. hit rate 1.2% among 410,000. AID 588855; note: % is set by controls: 0 for no effect and ±100 for the full control effect; nearly all actives have a fitted effect of over 65% in size
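Inhibition was scored as loss of TGF-beta-induced (500 pg/mL final, 18 hours, 37 degrees C) GFP in HEPG2 cells carrying a CAGA-GFP reporter, in DMEM with 1% FBS. Well GFP was summed per cell; Activity was normalised to unstimulated and stimulated DMSO wells, then concentration-response fitting.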
HepG2 tox – HepG2 cytotoxicity, counter-screen for TGF-b inhibitors; hit rate 0.76% among 410,000; HepG2 CAGA-GFP viability, ATP luminescence, 18 h; Potency, µM (highest dose often 46.1 µM), for inactives: at the highest dose activity change, negative = cytotoxicity, most hits filed as cytotoxic; AID 588856
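HepG2 CAGA-GFP cells (1000/well, DMEM with 1% FBS) received compound, then TGF-beta at 500 pg/mL final, and were incubated 18 hours at 37 degrees C. Viability was read by CellTiter-Glo luminescence. Media-only wells were set as complete cell-killing and DMSO as no toxicity.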
S2 tox – reduces viability in counter-screen for ATXN expression inhibitors; S2 cells (HEK-293 line with an ATXN2-luciferase reporter) viability, CellTiter-Fluor protease fluorescence, 24 h; Potency, µM (titrated, usually from 56.7 µM), most hits filed as cytotoxic; hit rate 0.49% among 400,000; AID 651635; note: nearly all actives have a fitted effect of over 40% in size
* hit, by the source's call; i = inactive; u = inconclusive; x = no result shown; [ ] = remark or other dose. The list is not random: actives were taken first. Their share in the collection is about 2.8%. Calls come from the whole dose curve; as a rule, active = well fitted curve in the direction sought with a large enough effect; inconclusive = small, poorly fitted or top-dose-only effect, or another doubt; inactive = no such curve, though single readings can be large; an effect the other way counts as inactive or inconclusive. Potency is the fitted concentration of half-maximal effect.

SMILES | HTT aggregate | ATXN2 expr inh | HTT cytoprotect | TGFb inhibitor | HepG2 tox | S2 tox
Cc1ccc(C(=O)c2cncc(Br)c2)cc1 | 14µM* | 26% | 13% | -4% | -20% | u
O=C(CC(c1ccccc1)c1cc(Br)ccc1O)NCC1(c2ccccc2)CCCC1 (stereo not drawn) | x | u | x | 18µM* | -99% | 35µM*
CN1C(=O)C(C)(C)c2cc(S(=O)(=O)NCc3ccc(C(=O)Nc4ccc(Cl)cc4)cc3)ccc21 | x | x | x | 4µM* | -28% | x
O=C(CCc1ccccc1O)N/N=C/c1ccc(Sc2cccc3cccnc23)o1 | -31% | -26% | -19% | 14µM* | -59% | u
O=CC(=O)c1ccc(F)cc1 | x | x | x | -1% | -1% | x
Cc1cc(C)cc(N=Cc2ccc([N+](=O)[O-])s2)c1 | -7% | u | x | 11µM* | -55% | u
COc1ccc(CC(N)c2csc(NC(=O)c3cc(C(C)(C)C)oc3C)n2)cc1 (stereo not drawn) | x | u | x | u | -103% | 28µM*
C/C(=N\NC(=O)CCCNc1ccc(C)cc1)c1ccccn1 | -27% | 28µM* | x | 5% | 2% | i
COC(=O)C1=C[C@@H](C(=O)OC)C2C3=C(C(=O)[C@@]2(C)NC(=O)c2ccccc2)[C@H](c2ccccc2)n2c(=O)n(-c4ccccc4)c(=O)n2[C@@H]3C1 (stereo partly drawn) | x | x | x | 10% | 3% | x
Cc1cc(Nc2ccc(Cl)cc2)nc(NCc2ccccc2)n1 | u | u | x | u | 11µM* | u
CCCCCCCCCC[n+]1cccc2cc(Cl)ccc21 | x | x | x | u | -84% | x
O=C(NNC(=O)c1cccc2ccccc12)c1ccccc1O | x | u | x | -1% | -2% | i
CC(C)(C)C(=O)/C(=C\c1ccc([N+](=O)[O-])cc1)n1cncn1 | 5µM* | x | u | x | x | x
O=Nc1ccc(NOC(=O)c2ccccc2Br)cc1 | 12% | 8% | x | -4% | -3% | i
CCN(CC)CC(=O)Nc1c(C)cccc1C(=O)OC | x | 2% | x | x | x | i
CCn1nc(C)cc1-c1nnc(SCC(=O)Nc2ccccc2)n1CCCOC | -17%[9.22 µM] | -18% | -22%[10 µM] | 0% | -7% | i
Cc1nc(C)c(C(=O)N2CCc3c(cnc(C)c3CNC(=O)c3cncs3)C2)s1 | x | x | x | x | x | i
COc1ccc(C2C=C3CNS(=O)(=O)C3CC2OC(=O)c2cccs2)cc1 (stereo not drawn) | x | x | x | u | -11% | x
C(=Nc1cnc2ccccc2c1)c1ccnc2ccccc12 | x | x | x | -2% | 5% | x
Cc1csc2c(NC3CCN(Cc4ccccc4)CC3)ncnc12 | 26%[9.22 µM] | u | 5%[10 µM] | -2% | 13% | i

Compound activity from PubChem.
